# High-throughput results from PubChem BioAssay.
# Only some compounds are listed: those with a hit (about 0.87% of all), similar ones and a draw of the others.
# IDE inh: inhibits human insulin-degrading enzyme in HEK cells; AID 434962; inhibition, % at 5.59 µM; FAbetaB cleavage, fluorescence polarization; 320,000 compounds, 0.41% hits; P14735;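 active means percent inhibition above the average of all tested compounds plus 3 SD, set per screening campaign, cut at about 16% in these data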;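 further: IDE supplied by intact live HEK cells; FP after avidin binding of uncleaved biotin substrate so inhibition keeps polarization high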
# Target sequence (P14735 whole entry, looked up): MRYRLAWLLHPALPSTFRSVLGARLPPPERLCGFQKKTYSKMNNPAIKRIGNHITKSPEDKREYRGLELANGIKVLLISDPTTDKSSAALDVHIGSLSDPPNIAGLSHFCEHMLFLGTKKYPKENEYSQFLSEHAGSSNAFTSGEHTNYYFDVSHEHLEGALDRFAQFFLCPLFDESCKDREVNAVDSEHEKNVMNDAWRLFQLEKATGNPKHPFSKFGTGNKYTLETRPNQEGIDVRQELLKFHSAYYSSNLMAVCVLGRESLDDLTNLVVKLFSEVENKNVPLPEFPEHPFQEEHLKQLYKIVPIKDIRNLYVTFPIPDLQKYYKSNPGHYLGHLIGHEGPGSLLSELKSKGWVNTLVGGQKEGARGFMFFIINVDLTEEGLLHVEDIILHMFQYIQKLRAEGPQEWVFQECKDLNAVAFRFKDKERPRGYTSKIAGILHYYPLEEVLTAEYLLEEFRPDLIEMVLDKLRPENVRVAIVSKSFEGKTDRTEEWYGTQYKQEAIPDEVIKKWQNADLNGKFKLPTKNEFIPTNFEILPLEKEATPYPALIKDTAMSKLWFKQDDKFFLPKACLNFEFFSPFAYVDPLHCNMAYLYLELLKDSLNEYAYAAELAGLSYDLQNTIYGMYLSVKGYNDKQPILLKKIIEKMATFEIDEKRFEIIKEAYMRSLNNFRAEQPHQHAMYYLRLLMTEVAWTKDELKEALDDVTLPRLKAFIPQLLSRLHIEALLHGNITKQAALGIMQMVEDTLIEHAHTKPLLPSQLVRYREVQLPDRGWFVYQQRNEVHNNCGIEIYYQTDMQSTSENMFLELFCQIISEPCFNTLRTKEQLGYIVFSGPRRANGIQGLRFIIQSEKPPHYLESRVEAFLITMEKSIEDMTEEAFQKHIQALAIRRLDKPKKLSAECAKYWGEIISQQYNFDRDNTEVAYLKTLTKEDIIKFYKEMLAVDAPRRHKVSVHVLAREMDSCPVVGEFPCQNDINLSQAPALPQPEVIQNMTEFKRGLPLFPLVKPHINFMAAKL
# TLR9-MyD88 block: TLR9-MyD88 interaction inhibition; 340,000 compounds, 0.21% hits; Q9NR96+Q99836; inhibition, % at 4.98 µM; CHO BLA complementation TLR9-MyD88, CCF4 FRET ratio;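 active means inhibition above the mean over all tested compounds plus 3 SD, cut at about 21% in these data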
# TLR4-MyD88 BLA: blocks binding of human TLR4 to MyD88; HeLa CL3-4 TLR4/MyD88 BLA complementation, FRET ratio; inhibition, % at 8.4 µM; 200,000 compounds, 0.18% hits; AID 861; in the data active means inhibition above about 25%
# IDE act: boosts human insulin-degrading enzyme activity in HEK cells | activation, % at 5.96 µM | P14735 | FAbeta-B cleavage, fluorescence polarization; 0% vehicle, 100% cell-free pure enzyme wells | 340,000 compounds, 0.073% hits;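 active means activation above the mean of all tested compounds plus 3 SD, set per screening campaign, cut at about 17% in these data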
# NOD2-RIPK2 inh: NOD2-RIPK2 protein interaction inhibition; AID 624267; 360,000 compounds, 0.38% hits; inhibition, % at 4.98 µM; CHO BLA complementation NOD2-RIPK2, CCF4 ratio; in the data active means inhibition above about 21%
# IDE cell inh cf: cellular human IDE inhibition, confirmation; AID 435028; HEK cells, FAbetaB cleavage, fluorescence polarization; inhibition, % at 5.59 µM; shares compounds with IDE inh; 1,200 compounds, 51% hits;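 active means mean inhibition across triplicate wells above the cutoff set by the earlier primary insulin-degrading enzyme screen, cut at about 16% in these data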
# HEK cytotox: HEK cell cytotoxicity, counter-screen for IDE inhibitors; shares compounds with IDE inh; HEK293 cytotoxicity, ATP luminescence; inhibition, % at 5.59 µM; 1,200 compounds, 28% hits; in the data active means inhibition above about 22%
# FP fluor counter: counter-screen for IDE inhibitors: fluorescent artifacts. FP counterscreen for fluorescent artifacts, IDE probe project. 30 tested, under 10 active. AID 588718. IC50, µM. shares compounds with IDE inh; call rule not given here
# Hits are given with their value; - = inactive; . = no result shown.
SMILES,IDE inh,TLR9-MyD88 block,TLR4-MyD88 BLA,IDE act,NOD2-RIPK2 inh,IDE cell inh cf,HEK cytotox,others
O=C(CCC(=O)N1CCCC(Nc2ccccc2)C1)c1ccc(F)cc1 (configuration not stated),-,-,.,-,-,.,.,
COc1ccc(N(CC(=O)N2CCN(c3ccc(Cl)cc3)CC2)S(=O)(=O)c2c(C)n[nH]c2C)cc1,18.5,-,-,-,-,-,-,
Cn1c(SCC(=O)c2ccc3c(c2)Cc2ccccc2-3)nnc1-c1ccccc1,28,-,-,-,-,-,-,
Fc1ccc(-c2noc(-c3ccc4c(c3)CCO4)n2)cc1,-,.,.,.,-,.,.,
COc1ccccc1NC(=O)N1CCN(c2ccc3nnc(-c4ccc(F)cc4)n3n2)CC1,16.7,-,.,-,-,-,-,
CCCCCN(C(=O)CCC(=O)OCC(=O)c1ccc(CCC)cc1)c1c(N)n(CCCC)c(=O)[nH]c1=O,24,-,.,-,-,21,-,
Cc1ccc(C(=O)OCC(=O)N2CCCC2)cc1,-,-,.,-,-,.,.,
CCOC(=O)C(=O)N1CCN(c2nc(-c3ccc(Cl)cc3)cs2)CC1,-,-,.,-,-,.,.,
O=C1CCCC(=O)N1c1ccc(F)cc1,-,-,.,-,-,.,.,
O=C(c1ccc(Cl)cc1Cl)N1CCC(C(=O)N2CCOCC2)CC1,-,-,.,-,-,.,.,
C=CCN1C=CC(=C/C=C(/C#N)C(=O)OCC)C=C1,43.5,-,-,-,-,63.1,-,
O=C(NC1CCCC1)c1cccc2c1C(=O)c1ccc(/C=C/c3ccccc3)cc1S2(=O)=O,-,-,.,-,-,.,.,
Cc1[nH]n(-c2ccccc2)c(=S)c1C=Nc1ccc([N+](=O)[O-])cc1,20,-,-,-,-,-,-,
CCCCOc1ncnc2c1[nH]c1ccc(OC)cc12,21.3,.,-,.,.,-,37.9,
CCN(CC)c1ccc(C(=O)NNC(=O)CCl)cc1,-,-,-,-,-,.,.,
CCOC(=O)c1c(C)[nH]c(C)c1S(=O)(=O)NCc1cc(C)ccc1C,-,-,.,-,-,.,.,
CC(Sc1nnc(-c2cccnc2)n1-c1ccccc1F)C(=O)N1CCCc2ccccc21 (configuration not stated),22,.,-,.,.,16,-,FP fluor counter=-
N#CC1=C(N)OC2=C(CC/C2=C\c2ccccc2)C1c1ccccc1 (configuration not stated),-,-,-,-,-,.,.,
CC(=O)c1nccs1,-,-,.,-,-,.,.,
Cn1nc(N)c2c(-c3ccc(Cl)cc3)c(C#N)c(N)nc21,16,-,-,-,-,-,-,
CCCCOc1ncnc2c1[nH]c1ccc(F)cc12,29.7,-,-,-,-,-,69.8,
N=C1/C(=C\c2coc3ccccc3c2=O)C(=O)N=C2SC=CN12,48.1,-,.,-,-,80.2,-,
CSC1=NSC2=NC(=O)/C(=C/c3coc4ccc(O)cc4c3=O)C(=N)N12,29.9,-,-,-,-,36.9,-,
N#C/C(=C\c1ccccn1)c1nc2ccccc2s1,28,-,-,-,-,46,-,
Cc1cccc(C)c1NC(=O)C1(C)CSCC(=O)N1CC(C)C (configuration not stated),.,.,.,.,-,.,.,
SMILES,IDE inh,TLR9-MyD88 block,TLR4-MyD88 BLA,IDE act,NOD2-RIPK2 inh,IDE cell inh cf,HEK cytotox,others
O=C(NCC1CCCO1)c1ccc(COc2ccc(Br)cc2)cc1 (configuration not stated),21.6,-,-,-,-,-,23.8,
CCCn1c(Nc2nc3ccccc3n2C)nc2ccccc21,32,-,-,-,-,24,-,
COc1cc(-c2cc(=O)c3ccccc3o2)ccc1O,24.6,-,-,-,-,23.6,-,
Cc1ccc(CNC(=O)CCSCc2cccc(F)c2)cc1,-,-,.,-,-,.,.,
CN(C)S(=O)(=O)N1CCN(CC(O)COc2ccc(-c3ccccc3)cc2)CC1 (configuration not stated),18,-,.,-,-,-,-,
Cc1ccccc1N=Nc1ccc(O)c2ncccc12,-,-,-,-,-,.,.,
CCc1ccc(-c2csc3[n+]2CCN3C(C)=O)cc1,-,-,-,-,-,.,.,
Clc1ccccc1OCc1nnc(-c2ccccc2Br)o1,-,-,-,-,-,.,.,
COc1ccc(-c2sc3ccccc3c2-c2ccc(OCCN3CCCCC3)cc2)cc1,-,-,.,-,-,.,.,
S=c1nccc(-c2ccc3c(c2)CCO3)[nH]1,30,-,.,-,-,-,-,
CCN(CC)S(=O)(=O)c1cccc(NC(=O)CN2C(=O)NC3(CCC(C)CC3)C2=O)c1 (configuration not stated),.,-,.,-,-,.,.,
Cc1ccc(C)c(S(=O)(=O)N2CCN(C(=O)CCNS(=O)(=O)c3ccccc3)CC2)c1,-,-,.,-,-,.,.,
CCOC(=O)C1=C(CSc2nc3c(cc2C#N)CCC3)OC(N)=C(C#N)C1c1ccccc1 (configuration not stated),17,-,-,-,-,-,-,
CCC(C(=O)NN1C(=O)c2ccccc2C1=O)c1ccccc1 (configuration not stated),-,-,-,-,-,.,.,
O=C1NC(=S)N(C(=O)c2ccc(F)cc2)/C1=C/c1ccccc1,28,-,-,-,-,32,-,
C=CCN(C(=O)CCC(=O)Nc1cc(C)on1)C(C(=O)NC1CCCC1)c1ccc(CC)cc1 (configuration not stated),-,-,.,-,-,.,.,
O=C1c2cccc(O)c2C(=O)c2c(O)cccc21,-,.,-,.,.,.,.,
CCOC(=O)C1=C(N)n2c(s/c(=C\c3ccncc3)c2=O)=C(C(=O)OCC)C1c1ccncc1 (configuration not stated),-,.,-,.,-,.,.,
COC(=O)C[C@@H]1C=C[C@@H](NC(=O)C2CCC2)[C@@H](CO)O1,.,.,.,.,-,.,.,
CN(C)c1ccc(/C=C2\SC(N3CCCCC3)=NC2=O)cc1,16,-,.,-,-,27,-,
CCOC(=O)c1c(NC(=O)OC)sc2c1CCC2,-,-,-,-,-,.,.,
O=C(N/N=C/c1c(O)ccc2ccccc12)c1cccnc1,62.9,-,.,-,-,64.1,75.8,
CN(C)S(=O)(=O)c1ccc(C(=O)NCC2(N3CCCCC3)CCCCC2)cc1,-,-,-,-,-,.,.,
COC(=O)c1ccc(C2C(C#N)=C(N)Oc3cc(O)ccc32)cc1 (configuration not stated),24,-,.,-,-,-,-,
CCc1ccc(OCC(=O)N/N=C(\C)c2ccccc2OC(F)F)cc1,-,-,-,-,-,.,.,
Cc1ccc(-c2n[nH]c(=S)c3ccccc23)cc1S(=O)(=O)NCC1CCCO1 (configuration not stated),22,-,.,-,-,-,-,
